FBW7 activator: activators of human E3 ligase FBW7; 650,000 tested, 0.13% active; Q969H0; AlphaScreen FBW7–phospho-cyclin E peptide binding, activator screen; normalized activity (activation), % at 26.1 µM; in the data active = normalized activity above about 1.9%;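 note: purified mutant Fbw7 with reduced substrate affinity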
TEAD-YAP block: TEAD-YAP interaction inhibition | HEK-TIYL cells, TEAD-Gal4/YAP UAS-luciferase luminescence | inhibition, % at 9.12 µM | 640,000 tested, 1.4% active | AID 1259422; in the data active = inhibition above about 32%;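 note: 0% = median of test compound wells and 100% = reference inhibitor wells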
GPR151 ag: human GPR151 activation | PathHunter beta-arrestin GPR151 cells, luminescence | AID 1508602 | Q8TDV0 | activation, % at 11.2 µM | 650,000 tested, 1% active; in the data active = activation above about 4.9%;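 note: 0% = median of compound wells and 100% = cells with positive control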
Target sequence (Q8TDV0 whole entry, looked up): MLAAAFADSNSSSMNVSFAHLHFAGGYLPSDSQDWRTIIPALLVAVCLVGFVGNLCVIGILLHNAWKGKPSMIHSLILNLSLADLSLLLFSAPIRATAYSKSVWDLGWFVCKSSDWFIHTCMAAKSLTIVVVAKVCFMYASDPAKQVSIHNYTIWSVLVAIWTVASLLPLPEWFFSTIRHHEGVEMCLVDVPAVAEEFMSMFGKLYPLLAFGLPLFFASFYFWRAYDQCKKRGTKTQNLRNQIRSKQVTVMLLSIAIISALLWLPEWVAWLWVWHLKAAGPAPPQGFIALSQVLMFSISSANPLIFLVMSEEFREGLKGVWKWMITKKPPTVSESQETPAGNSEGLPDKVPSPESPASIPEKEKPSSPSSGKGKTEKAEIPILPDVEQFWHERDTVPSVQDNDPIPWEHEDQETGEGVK
MITF inh: human MITF inhibition, primary screen; O75030; AlphaScreen MITF homodimerization, bead proximity signal; inhibition, % at 2.6 µM; 650,000 tested, 0.91% active; AID 1259374; in the data active = inhibition above about 50%;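 note: 0% = vehicle wells with protein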
Numbers without * were called inactive. An excerpt weighted towards active compounds, which were near 3.5% of everything screened.

SMILES	FBW7 activator	TEAD-YAP block	GPR151 ag	MITF inh
COC(=O)c1c(NC(=O)C2CC2)sc(C(=O)Nc2cccc(C(F)(F)F)c2)c1C	0	-25	0	-11
COc1ccc(C2Oc3c(OC)cccc3C3CC(c4cccc(OC)c4)=NN32)cc1 (stereo not given)	0	44*	-1	0
CCCCOC(=O)CSC1=C(C#N)C(c2ccccc2)CC(=O)N1 (stereo not given)	0	45*	2	13
NC(=O)c1sc2nc3c(c(-c4cccs4)c2c1N)CCC3	0	44*	-1	3
CCN(CC)c1cc(-c2ccccc2)nc(-c2ccccn2)n1	0	47*	3	-8
O=C(CCCCn1c(=S)[nH]c2ccsc2c1=O)NCc1ccccc1Cl	0	0	0	-2
CCCOc1ccc(/C=N/NC(=O)Cc2cn3ccsc3n2)c(O)c1	0	-23	0	2
Cc1cc(C(=O)N/N=C/c2cccc([N+](=O)[O-])c2)c2ccccc2n1	0	12	2	6
COc1cc(OC)cc(C(=O)Nc2nc(-c3ccccn3)cs2)c1	0	49*	0	18
c1ccc(Cn2nnc3c(NCCN4CCCC4)ncnc32)cc1	0	-4	-1	3
COc1ccc(C2Oc3ccccc3C3=C2C(c2cccs2)n2ncnc2N3)cc1 (stereo not given)	0	38*	2	2
Cc1cc(C)nc(-n2nc(C)cc2C)n1	0	-6	0	2
CCOC(=O)c1c(/N=C/c2cccc(OC)c2O)sc2c1CCN(C)C2	2.6*	-6	0	21
CCC[n+]1cccc2cc(OC)ccc21	0	1	1	-1
COc1cc(/C=N/NC(=O)c2ccc(C)o2)cc(Br)c1OC	0	-5	-1	-5
COc1cc2ccccc2cc1C(=O)Nc1ccc(NC(=O)c2ccccc2)c(C)c1	0	-3	1	-6
COc1ccc(Cl)cc1NS(=O)(=O)c1ccc(C)cc1OC	0	52*	0	-7
Cc1cc(C)c2c(N)c(C(=O)Nc3nccs3)sc2n1	0	70*	-1	0
CNC(=O)c1cc(F)ccc1Nc1cc(Nc2ccc3c(c2)CC(=O)N3)ncc1C(F)(F)F	0	1	-2	4
CCc1ccc(OCCn2ccnc2)cc1	0	-2	0	31
CC(C)C(OC(=O)c1ccco1)C(=O)NCc1ccccc1 (stereo not given)	0	59*	1	-5
CC(C)(C)c1ccc(C(=O)Nc2ccc(O)cc2)cc1	0	-3	-1	-10
CCn1c2ccccc2c2cc(CN3CCN(C(=O)c4ccc(OC)cc4)CC3)ccc21	0	7	1	48
CC(C)CC(c1nnnn1Cc1ccc(F)cc1)N1CCN(C)CC1 (stereo not given)	0	3	2	8
CC(=O)Nc1ccc(Nc2nc(Nc3cnccn3)nc3c2ncn3-c2ccsc2)cc1	3.7*	29	4	7
SMILES	FBW7 activator	TEAD-YAP block	GPR151 ag	MITF inh
O=C(CSc1nc2c(c(=O)[nH]1)CCC2)Nc1ccc(F)cc1F	0	-3	-1	4
CC1CCN(C2=NC(=O)/C(=C/c3ccccc3F)S2)CC1	0	54*	-1	23
O=C(COC(=O)c1cc(O)[nH]c(=O)c1)Nc1ccccc1C(=O)c1ccccc1	0	15	-1	6
Cc1sc(NC(=S)NC(=O)CCc2ccccc2)c(C(N)=O)c1C	0	50*	0	-4
CCCCC1(C)OC(=O)C(=Cc2cc(OC)c(OC)cc2OC)C(=O)O1 (stereo not given)	0	1	-1	16
CCOc1cc(/C=N/N=C2\NC(=O)C(CC(=O)O)S2)ccc1OCc1ccc(F)cc1 (stereo not given)	0	8	-1	13
Cn1c(-c2ccc3c(c2)OCO3)cn2cc(-c3cccc([N+](=O)[O-])c3)nc12	0	98*	-1	7
CCCCc1nnc(NC(=O)c2cc3ccccc3o2)s1	0	-1	1	15
Cc1ccc(CCC(=O)Nc2ncc(Cc3ccccc3F)s2)o1	0	51*	0	9
Nc1ncnc(N/N=C/c2cc([N+](=O)[O-])ccc2OC(F)F)c1[N+](=O)[O-]	0	-40	-1	4
O=c1[nH]nc(SCc2cccc(Oc3ccccc3)c2)c(=S)[nH]1	0	4	-1	5
